Data published in PubChem BioAssay (Tox21).
Several values for one entry are separate records, joined by “and”; a condition that tells them apart may be missing. Identical values can stand only once. Records with an inconclusive call do not appear. The source holds several records for some structures; these can differ, active in one and inactive in another. Activity calls are given as the source filed them. Calls come from the whole dose curve; as a rule, active = well fitted curve in the direction sought with a large enough effect in the repeat runs; inconclusive = weak or mixed curves; inactive = no such curve, though single readings can be large; an effect the other way counts as inactive or inconclusive.

Legend:
[1] = A CellTox Green Cytotoxicity Assay to monitor cytotoxicity in HEK293 cells - 40 hour (AID 1224871); note: nearly all actives have a fitted effect of over 45% in size; note: potency is the fitted concentration of half-maximal effect
Summary of the method: (§1)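 Real-time, in one plate: 600 HEK293 cells/well with dead-cell DNA dye, pinned compound after 5 h, 37 C incubation over 40 h; viable cells give no appreciable fluorescence.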

[2] = qHTS RealTime-Glo MT Cell Viability Assay in HEK293 cells - 16 hour (AID 1224872); note: nearly all actives have a fitted effect of over 50% in size; note: potency is the fitted concentration of half-maximal effect
Summary of the method: (§2)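 Reads taken at 0, 8, 16, 24, 32 and 40 h from the same wells. HEK293 cells (600/well) carried RealTime-Glo reagents from seeding, with compound added after a 5 h settle at 37 C.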

[3] = qHTS RealTime-Glo MT Cell Viability Assay in HepG2 cells - 8 hour (AID 1224873); note: nearly all actives have a fitted effect of over 55% in size
Summary of the method: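 Real-time viability: cells seeded at 600 per well together with NanoLuc and cell-permeant prosubstrate, compounds added after 5 h incubation. Luminescence tracked at 0, 8, 16, 24, 32 and 40 h of exposure.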

[4] = qHTS RealTime-Glo MT Cell Viability Assay in HEK293 cells - 40 hour (AID 1224874); conditions: RealTime-Glo luminescence; max response: stronger effect = lower value; note: nearly all actives have a fitted effect of over 50% in size; note: potency is the fitted concentration of half-maximal effect
Summary of the method: (§3)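 Kinetic, non-lysing viability readout. Seed HEK293 (600/well) with reagent, incubate 5 h at 37 C/5% CO2, pin 23 nL compound in DMSO, incubate at 37 C, read luminescence at 0, 8, 16, 24, 32, 40 h.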

[5] = A CellTox Green Cytotoxicity Assay to monitor cytotoxicity in HEK293 cells - 24 hour (AID 1224875); note: nearly all actives have a fitted effect of over 45% in size; note: potency is the fitted concentration of half-maximal effect
Summary of the method: as §1

[6] = A CellTox Green Cytotoxicity Assay to monitor cytotoxicity in HepG2 cells - 16 hour (AID 1224876); note: nearly all actives have a fitted effect of over 45% in size; note: potency is the fitted concentration of half-maximal effect
Summary of the method: (§4)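 Cytotoxicity was tracked as dead-cell DNA fluorescence in HepG2 cells treated with test compounds at 37 C; each time-point value comes from one kinetic series spanning 0, 8, 16, 24, 32 and 40 h.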

[7] = qHTS RealTime-Glo MT Cell Viability Assay in HepG2 cells - 32 hour (AID 1224877); note: nearly all actives have a fitted effect of over 55% in size; note: potency is the fitted concentration of half-maximal effect
Summary of the method: (§5)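 HepG2 suspension premixed with RealTime-Glo reagents is plated at 600 cells per well and left 5 h at 37 C/5% CO2. Compounds in DMSO then go in, and bioluminescence reflecting viable cell number is recorded over 40 h.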

[8] = A CellTox Green Cytotoxicity Assay to monitor cytotoxicity in HepG2 cells - 24 hour (AID 1224878); note: nearly all actives have a fitted effect of over 45% in size; note: potency is the fitted concentration of half-maximal effect
Summary of the method: as §4

[9] = A CellTox Green Cytotoxicity Assay to monitor cytotoxicity in HepG2 cells - 40 hour (AID 1224879); note: nearly all actives have a fitted effect of over 40% in size; note: potency is the fitted concentration of half-maximal effect
Summary of the method: as §4

[10] = A CellTox Green Cytotoxicity Assay to monitor cytotoxicity in HEK293 cells - 32 hour (AID 1224881); note: nearly all actives have a fitted effect of over 40% in size; note: potency is the fitted concentration of half-maximal effect
Summary of the method: as §1

[11] = A CellTox Green Cytotoxicity Assay to monitor cytotoxicity in HepG2 cells - 0 hour (AID 1224882); note: nearly all actives have a fitted effect of over 35% in size
Summary of the method: as §4

[12] = A CellTox Green Cytotoxicity Assay to monitor cytotoxicity in HepG2 cells - 32 hour (AID 1224883); note: nearly all actives have a fitted effect of over 50% in size; note: potency is the fitted concentration of half-maximal effect
Summary of the method: as §4

[13] = A CellTox Green Cytotoxicity Assay to monitor cytotoxicity in HEK293 cells - 8 hour (AID 1224884); note: nearly all actives have a fitted effect of over 35% in size
Summary of the method: as §1

[14] = qHTS RealTime-Glo MT Cell Viability Assay in HepG2 cells - 16 hour (AID 1224885); note: nearly all actives have a fitted effect of over 50% in size; note: potency is the fitted concentration of half-maximal effect
Summary of the method: as §5

[15] = qHTS RealTime-Glo MT Cell Viability Assay in HEK293 cells - 24 hour (AID 1224886); note: nearly all actives have a fitted effect of over 50% in size; note: potency is the fitted concentration of half-maximal effect
Summary of the method: as §2

[16] = qHTS RealTime-Glo MT Cell Viability Assay in HEK293 cells - 8 hour (AID 1224887); note: nearly all actives have a fitted effect of over 50% in size; note: potency is the fitted concentration of half-maximal effect
Summary of the method: as §3

[17] = A CellTox Green Cytotoxicity Assay to monitor cytotoxicity in HEK293 cells - 16 hour (AID 1224888); note: nearly all actives have a fitted effect of over 35% in size
Summary of the method: as §1

[18] = A CellTox Green Cytotoxicity Assay to monitor cytotoxicity in HepG2 cells - 8 hour (AID 1224890); note: nearly all actives have a fitted effect of over 45% in size
Summary of the method: as §4

[19] = qHTS RealTime-Glo MT Cell Viability Assay in HepG2 cells - 0 hour (AID 1224889); note: nearly all actives have a fitted effect of over 50% in size
Summary of the method: as §5

[20] = qHTS RealTime-Glo MT Cell Viability Assay in HEK293 cells - 0 hour (AID 1224880)
Summary of the method: as §3
% is set by controls: 0 for no effect and ±100 for the full control effect.

O=Cc1ccc2c(c1)OCO2
inactive: Potency [1] | Potency [2] | Potency [3] | max response [4] 0.0881% | Potency [5] | Potency [6] | Potency [7] | Potency [8] | Potency [9] | Potency [10] | Potency [11] | Potency [12] | Potency [13] | Potency [14] | Potency [15] | Potency [16] | Potency [17] | Potency [18]

CCOc1nc(F)cc2nc(S(=O)(=O)Nc3c(Cl)cccc3Cl)nn12
inactive: Potency [1] | Potency [2] | Potency [3] | max response [4] 30.5% | Potency [5] | Potency [6] | Potency [7] | Potency [8] | Potency [9] | Potency [10] | Potency [11] | Potency [12] | Potency [13] | Potency [14] | Potency [15] | Potency [16] | Potency [17] | Potency [18]

O=Cc1ccc(Cl)cc1Cl
inactive: Potency [1] | Potency [2] | Potency [3] | max response [4] -1.06% | Potency [5] | Potency [6] | Potency [7] | Potency [8] | Potency [9] | Potency [10] | Potency [11] | Potency [12] | Potency [13] | Potency [14] | Potency [15] | Potency [16] | Potency [17] | Potency [19] | Potency [18]

Sc1ccccc1Cl
inactive: Potency [1] | Potency [2] | Potency [3] | max response [4] -1.55% | Potency [5] | Potency [7] | Potency [9] | Potency [20] | Potency [10] | Potency [13] | Potency [14] | Potency [15] | Potency [16] | Potency [17]

O=C(O)c1ccccc1C(=O)Nc1cccc2ccccc12
inactive: Potency [1] | Potency [2] | Potency [3] | max response [4] 18.5% | Potency [5] | Potency [6] | Potency [7] | Potency [8] | Potency [9] | Potency [20] | Potency [10] | Potency [11] | Potency [12] | Potency [13] | Potency [14] | Potency [16] | Potency [19] | Potency [18]

CC1Sc2c(C(=O)O)c(=O)c3cc(F)c(N4CCNCC4)cc3n21 (stereo unspecified)
inactive: Potency [1] | Potency [2] | Potency [3] | max response [4] 1.01% | Potency [5] | Potency [6] | Potency [7] | Potency [8] | Potency [9] | Potency [20] | Potency [10] | Potency [11] | Potency [12] | Potency [13] | Potency [14] | Potency [15] | Potency [16] | Potency [18]

CCCCN(N=O)C(=N)N[N+](=O)[O-]
inactive: Potency [1] | Potency [2] | Potency [3] | Potency [5] | Potency [6] | Potency [7] | Potency [8] | Potency [9] | Potency [20] | Potency [10] | Potency [11] | Potency [12] | Potency [13] | Potency [14] | Potency [15] | Potency [16] | Potency [17] | Potency [19] | Potency [18]

CC(=O)c1cc2c(cc1C)C(C)(C)C(C)CC2(C)C (stereo unspecified)
inactive: Potency [3] | max response [4] -12.1% | Potency [7] | Potency [20] | Potency [11] | Potency [14] | Potency [19]
active: Potency [1] 19.5 µM | Potency [5] 19.5 µM | Potency [6] 38.9 µM | Potency [8] 38.9 µM | Potency [9] 38.9 µM | Potency [10] 19.5 µM | Potency [12] 38.9 µM

CCC(COC(=O)c1cc(OC)c(OC)c(OC)c1)(c1ccccc1)N(C)C (stereo unspecified)
active: Potency [2] 26.8 µM | Potency [16] 26.8 µM
inactive: Potency [1] | Potency [3] | Potency [5] | Potency [6] | Potency [7] | Potency [8] | Potency [9] | Potency [20] | Potency [10] | Potency [11] | Potency [12] | Potency [13] | Potency [14] | Potency [17] | Potency [19] | Potency [18]

OC(c1ccc(Cl)cc1)(c1ccc(Cl)cc1)c1cccnc1
active: Potency [2] 38.9 µM | Potency [4] 38.9 µM | Potency [15] 38.9 µM
inactive: Potency [1] | Potency [5] | Potency [6] | Potency [8] | Potency [9] | Potency [20] | Potency [10] | Potency [11] | Potency [12] | Potency [13] | Potency [19] | Potency [18]

O=C(CBr)OCc1ccccc1
inactive: Potency [1] | Potency [3] | Potency [5] | Potency [6] | Potency [7] | Potency [8] | Potency [9] | Potency [20] | Potency [10] | Potency [11] | Potency [12] | Potency [13] | Potency [14] | Potency [16] | Potency [17] | Potency [19] | Potency [18]

S=C=NCc1ccccc1
inactive: Potency [3] | Potency [6] | Potency [8] | Potency [11] | Potency [13] | Potency [14] | Potency [17] | Potency [18]
active: Potency [1] 55.5 µM | Potency [2] 24.8 µM | Potency [4] 44.1 µM | Potency [10] 49.5 µM | Potency [15] 24.8 µM

O=C(CCl)c1ccc(Cl)cc1Cl
inactive and 23.9 µM (active): Potency [6] | Potency [8]
inactive and 21.3 µM (active): Potency [7]
inactive and 16.9 µM (active): Potency [14]
active: Potency [1] 8.49 µM | Potency [2] 4.25 µM | Potency [4] 17.3 µM and 2.39 µM | Potency [5] 10.7 µM | Potency [9] 23.9 µM | Potency [10] 8.49 µM | Potency [12] 23.9 µM | Potency [15] 4.77 µM
inactive: Potency [20] | Potency [11] | Potency [13] | Potency [16] | Potency [19] | Potency [18]

COC(N)=O
inactive: Potency [1] | Potency [2] | Potency [3] | Potency [5] | Potency [6] | Potency [7] | Potency [8] | Potency [9] | Potency [10] | Potency [11] | Potency [12] | Potency [13] | Potency [14] | Potency [15] | Potency [16] | Potency [17] | Potency [19] | Potency [18]

O=C(NC(=O)c1c(F)cccc1F)Nc1cc(Cl)c(Oc2ncc(C(F)(F)F)cc2Cl)c(Cl)c1
inactive: Potency [1] | Potency [3] | Potency [5] | Potency [6] | Potency [7] | Potency [8] | Potency [9] | Potency [20] | Potency [10] | Potency [11] | Potency [12] | Potency [13] | Potency [16] | Potency [17] | Potency [19] | Potency [18]

CCOC(=O)CBr
inactive: Potency [1] | Potency [3] | max response [4] -15% | Potency [5] | Potency [6] | Potency [7] | Potency [8] | Potency [9] | Potency [20] | Potency [10] | Potency [11] | Potency [12] | Potency [13] | Potency [14] | Potency [17] | Potency [19] | Potency [18]

CCC(C)(NC(=O)c1cc(Cl)c(C)c(Cl)c1)C(=O)CCl (stereo unspecified)
active: Potency [1] 43.9 µM | Potency [2] 27.7 µM | Potency [4] 13.9 µM | Potency [7] 49.3 µM | Potency [9] 49.3 µM | Potency [10] 43.9 µM | Potency [12] 49.3 µM | Potency [14] 49.3 µM | Potency [15] 24.7 µM | Potency [16] 27.7 µM
inactive: Potency [20] | Potency [11] | Potency [13] | Potency [17] | Potency [19] | Potency [18]

BrCC(Br)C1CCC(Br)C(Br)C1 (stereo unspecified)
inactive: Potency [1] | Potency [3] | max response [4] -20.5% | Potency [5] | Potency [6] | Potency [7] | Potency [8] | Potency [9] | Potency [20] | Potency [10] | Potency [11] | Potency [12] | Potency [13] | Potency [14] | Potency [17] | Potency [19] | Potency [18]

Cc1ccccc1C(=O)Nc1cccc(OC(C)C)c1
inactive: Potency [1] | Potency [2] | Potency [3] | Potency [5] | Potency [6] | Potency [7] | Potency [8] | Potency [9] | Potency [20] | Potency [10] | Potency [11] | Potency [12] | Potency [13] | Potency [14] | Potency [16] | Potency [17] | Potency [19] | Potency [18]

O=C(Nc1ccccc1)Nc1ccnc(Cl)c1
inactive: Potency [1] | Potency [3] | Potency [5] | Potency [6] | Potency [7] | Potency [8] | Potency [20] | Potency [10] | Potency [11] | Potency [13] | Potency [14] | Potency [17] | Potency [18]
active: Potency [4] 19.5 µM | Potency [15] 19.5 µM
